The source made the active and inactive calls. Unless noted, how the calls were made is not given here.
Columns and labels:
[1] = resazurin metabolic signal in HepG2 cells – cell-based, resazurin fluorescence, 24 h, PK04 Diversity Set, profiling panel (AID 1172); conditions: HepG2 viability, higher = more signal
[2] = budding yeast growth changes without added modifier – OD600, strain BY4716, 24 h, basal condition, primary screen (AID 1173); conditions: S. cerevisiae BY4716 growth, OD600, 24 h; higher = more signal, called active from +8 up or from −8 down
[3] = viability profiling in MM1S myeloma cells – cell-based, resazurin fluorescence, basal, 24 h, PK04 Diversity Set, profiling panel (AID 1174); conditions: higher = more signal, called active from +8 up or from −8 down;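 further: MM1S multiple myeloma cell line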
[4] = molecular target: Dihydroorotate dehydrogenase (quinone), mitochondrial (Plasmodium falciparum (isolate 3D7)) (UniProt Q08210); test: inhibition of P. falciparum DHODH – biochemical, C-terminal His tag, absorbance 600 nm, primary screen (AID 1175); conditions: PfDHODH enzyme, DCIP absorbance 600 nm; higher = more signal, called active from +8 up or from −8 down;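 further: recombinant parasite enzyme with a five histidine tag at its C terminus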
[5] = inhibition of PAO1 biofilm formation – strain PAO1, LB-PBS medium, absorbance 600 nm, primary screen (AID 1176); conditions: P. aeruginosa PAO1 growth/biofilm, A600, 12 h; higher = more signal
[6] = growth modulation of vineyard yeast isolate – strain RM11-1a, OD600, basal, 24 h, primary screen (AID 1177);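 further: cultures grown under basal conditions with no added stressor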; conditions: S. cerevisiae RM11-1a growth, OD600, 24 h; higher = more signal, called active from +8 up or from −8 down
[7] = growth of efflux-deficient E. coli DRC39 – strain DRC39, OD650, 24 h, E. coli filamentation inducers, primary screen (AID 1178);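 further: growth measured as culture turbidity by optical density at 650 nm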; conditions: E. coli DRC39 acrAB, higher = more signal, called active from +8 up or from −8 down
[8] = growth of efflux-deficient E. coli DRC39 – strain DRC39, OD650, 48 h, E. coli filamentation inducers, primary screen (AID 1179);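 further: screen aims at cell division blockers that make cells filament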; conditions: E. coli DRC39 delta-acrAB growth, higher = more signal, called active from +8 up or from −8 down
[9] = viability profiling in RPMI8226 myeloma cells – cell-based, resazurin fluorescence, basal, 24 h, PK04 Diversity Set, profiling panel (AID 1180); conditions: higher = more signal;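 further: RPMI8826 multiple myeloma cell line at 5000 cells per well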
[10] = molecular target: E3 ubiquitin-protein ligase XIAP (Homo sapiens) (UniProt P98170); test: small molecules binding XIAP protein – biophysical, small-molecule microarray, fluorescence 635 nm, primary screen (AID 1181); conditions: higher = more signal;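 further: score merges 667 nm emission and signal to noise over triplicate slides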
[11] = test system: XIP peptide (Xip251-270) binding; test: XIP fragment 251-270 binding compounds – biochemical, small-molecule microarray, fluorescence 635/667 nm, 0.1 µg/mL protein, primary screen (AID 1182); conditions: fluorescent protein binding, 635 nm, higher = more signal, called active from +8 up or from −8 down
XIP peptide (Xip251-270) = test: compounds binding XIP fragment 251-270 – biochemical, small-molecule microarray, fluorescence 635/667 nm, 0.5 µg/mL protein, primary screen (AID 1183); conditions: fluorescence 635 nm, higher = more signal
[12] = blood-stage malaria parasite viability loss – strain 3D7, DAPI fluorescence, 100 nL, primary screen (AID 1184);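 further: parasites grown inside human red blood cells in medium with human serum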; conditions: P. falciparum 3D7 growth, 3 d, higher = more signal
[13] = molecular target: Homeobox protein Hox-A13 (Mus musculus) (UniProt Q62424); test: disruptors of Hoxa13 oligonucleotide interaction – biochemical, fluorescence polarization, labeled oligonucleotide, primary screen (AID 1185); conditions: Hoxa13:DNA binding, 15 min, higher = more signal, called active from +8 up or from −8 down
[14] = blockers of DNA damage checkpoint Chk1 activation – imaging, HeLa, hydroxyurea, phospho-Chk1 antibody, percent positive cells, primary screen (AID 1186); conditions: hydroxyurea-induced phospho-Chk1 immunofluorescence imaging, higher = more signal
[15] = blockers of DNA damage checkpoint Chk1 activation – imaging, HeLa, hydroxyurea, phospho-Chk1 nuclear intensity, primary screen (AID 1187); conditions: hydroxyurea-induced phospho-Chk1 immunofluorescence imaging, higher = more signal

Sequence of Dihydroorotate dehydrogenase (quinone), mitochondrial (Plasmodium falciparum (isolate 3D7)) (Q08210 whole entry, looked up): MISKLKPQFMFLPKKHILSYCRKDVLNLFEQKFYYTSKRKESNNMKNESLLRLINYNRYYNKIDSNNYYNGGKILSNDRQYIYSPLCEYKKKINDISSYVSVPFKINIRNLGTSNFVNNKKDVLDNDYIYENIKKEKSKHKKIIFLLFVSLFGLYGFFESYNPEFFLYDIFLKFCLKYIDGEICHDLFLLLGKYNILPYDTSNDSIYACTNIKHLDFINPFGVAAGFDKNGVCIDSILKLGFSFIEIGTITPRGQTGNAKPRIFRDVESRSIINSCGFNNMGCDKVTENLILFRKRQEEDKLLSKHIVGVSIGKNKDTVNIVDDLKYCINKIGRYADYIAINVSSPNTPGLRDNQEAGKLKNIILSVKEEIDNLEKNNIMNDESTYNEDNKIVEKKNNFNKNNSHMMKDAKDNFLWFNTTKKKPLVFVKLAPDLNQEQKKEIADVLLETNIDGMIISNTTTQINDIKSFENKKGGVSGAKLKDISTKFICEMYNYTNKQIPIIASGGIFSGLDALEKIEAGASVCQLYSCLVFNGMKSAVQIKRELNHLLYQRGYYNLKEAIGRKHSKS
Sequence of Homeobox protein Hox-A13 (Mus musculus) (Q62424 whole entry, looked up): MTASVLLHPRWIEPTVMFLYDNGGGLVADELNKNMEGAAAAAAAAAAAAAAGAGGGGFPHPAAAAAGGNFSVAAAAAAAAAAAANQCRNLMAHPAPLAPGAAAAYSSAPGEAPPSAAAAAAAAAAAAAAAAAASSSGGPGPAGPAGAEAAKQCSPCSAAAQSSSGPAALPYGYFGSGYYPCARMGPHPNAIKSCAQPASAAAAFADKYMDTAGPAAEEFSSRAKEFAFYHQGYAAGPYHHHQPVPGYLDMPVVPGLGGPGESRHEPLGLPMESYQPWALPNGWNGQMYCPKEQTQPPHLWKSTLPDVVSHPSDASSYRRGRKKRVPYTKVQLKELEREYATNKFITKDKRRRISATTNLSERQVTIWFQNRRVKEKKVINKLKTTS
Sequence of E3 ubiquitin-protein ligase XIAP (Homo sapiens) (P98170 whole entry, looked up, the tested form may be a part): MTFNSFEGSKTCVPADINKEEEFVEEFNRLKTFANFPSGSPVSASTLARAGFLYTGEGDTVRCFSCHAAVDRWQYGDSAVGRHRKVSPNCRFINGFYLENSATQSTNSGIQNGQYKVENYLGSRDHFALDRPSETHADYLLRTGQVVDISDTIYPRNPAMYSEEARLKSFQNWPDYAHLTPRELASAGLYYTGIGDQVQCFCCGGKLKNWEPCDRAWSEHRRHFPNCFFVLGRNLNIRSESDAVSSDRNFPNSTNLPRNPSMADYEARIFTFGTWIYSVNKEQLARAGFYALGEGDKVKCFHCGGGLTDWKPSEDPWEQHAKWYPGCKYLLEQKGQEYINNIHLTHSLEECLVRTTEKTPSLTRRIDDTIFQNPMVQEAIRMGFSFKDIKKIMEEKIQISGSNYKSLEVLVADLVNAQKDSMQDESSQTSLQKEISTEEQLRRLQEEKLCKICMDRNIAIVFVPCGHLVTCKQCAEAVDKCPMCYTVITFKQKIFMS

Compound	z-score [1]	z-score [2]	z-score [3]	composite z-score [4]	z-score [5]	z-score [6]	z-score [7]	z-score [8]	z-score [9]	composite z-score [10]	composite z-score [11]	composite z-score (XIP peptide (Xip251-270))	z-score [12]	z-score [13]	z-score [14]	z-score [15]
COC(=O)[C@@]1(Cc2ccc(F)cc2)[C@H]2c3cc(C(=O)N4CCCC4)n(CCF)c3C[C@H]2CN1C(=O)c1ccccc1	-0.282	-0.273 (inactive)	-0.547 (inactive)	-0.41 (inactive)	0.84 (inactive)	0.24 (inactive)	-0.239 (inactive)	-0.311 (inactive)	-0.185	-0.233	2.43 (inactive)	-0.352	-0.815	-4.62 (inactive)	-0.323 (inactive)	-0.593 (inactive)
CC(=O)n1cc(C(O)C2C=CC3C(=O)N(Cc4ccccc4)C(=O)C3N2n2cnnc2)c2ccccc21 (stereo not given)	-0.227	0.319 (inactive)	-0.929 (inactive)	-0.351 (inactive)	-0.514 (inactive)	-0.371 (inactive)	-1.34 (inactive)	-1.4 (inactive)	-1.27	0.764	0.097 (inactive)	0.008	-0.15	-3.16 (inactive)	1.19 (inactive)	0.239 (inactive)
COCCOC(=O)N1C(=O)[C@@]2(c3cc(C#CC4=CCCCC4)ccc31)[C@H](c1ccccc1OCCO)N1[C@H](c3ccccc3)[C@H](c3ccccc3)OC(=O)[C@H]1[C@@H]2C(=O)N1CCc2cc(OC)c(OC)cc2C1	-0.605	1.46 (inactive)	-0.347 (inactive)	-0.349 (inactive)	1.92 (inactive)	2.25 (inactive)	-0.398 (inactive)	0.425 (inactive)	-0.486	-0.11	3.26 (inactive)	0.717	-1.68	2.38 (inactive)	0.0575 (inactive)	0.139 (inactive)
[N-]=[N+]=NCc1ccccc1C[C@@]1(C(=O)N2CCCCC2)N=C(c2ccc(OCCCO)cc2)O[C@@H]1c1ccccc1N=[N+]=[N-]	0.226	0.146 (inactive)	-0.964 (inactive)	0.42 (inactive)	0.509 (inactive)	1.41 (inactive)	0.878 (inactive)	-0.0021 (inactive)	-0.892	0.0694	1.25 (inactive)	0.386	-2.24	-1.84 (inactive)	-0.298 (inactive)	0.246 (inactive)
CCOc1cc(C(O)C2C=CC3C(=O)N(C4CCCCC4)C(=O)C3N2Nc2ccc(OC)cc2)ccc1O (stereo not given)	0.182	0.0779 (inactive)	0.312 (inactive)	-0.665 (inactive)	0.698 (inactive)	0.0701 (inactive)	0.231 (inactive)	1.13 (inactive)	0.753	0.169	0.0699 (inactive)	0.486	-0.165	-3.99 (inactive)	-0.509 (inactive)	-0.813 (inactive)
Cc1ccc(S[C@]2(C(=O)NCC(F)(F)F)CC(=O)N(Cc3ccccc3)[C@@H]2c2ccc(CO)cc2)cc1	-0.991	-0.185 (inactive)	0.546 (inactive)	-0.309 (inactive)	-0.131 (inactive)	-0.629 (inactive)	0.163 (inactive)	-0.0965 (inactive)	0.342	0.4	1.02 (inactive)	0.5	-1.57	-3.77 (inactive)	-0.336 (inactive)	-0.603 (inactive)
O=C(O)[C@H](Cc1ccccc1)n1cc(-c2ccccn2)nn1	0.535	-0.65 (inactive)	0.365 (inactive)	-0.435 (inactive)	-0.476 (inactive)	0.911 (inactive)	-0.256 (inactive)	0.23 (inactive)	0.373	0.122	0.355 (inactive)	0.32	0.214	-0.876 (inactive)	0.721 (inactive)	0.662 (inactive)
C=C(/C(=C/C[C@@H](OC(=O)c1ccncc1)c1ccc(OCCO)cc1)c1cc(C(=O)OC)ccc1OC)C(C)C	1.54	0.542 (inactive)	0.288 (inactive)	-0.444 (inactive)	0.224 (inactive)	-0.0338 (inactive)	0.945 (inactive)	0.52 (inactive)	0.352	-0.0916	0.281 (inactive)	0.309	-2.78	-3.5 (inactive)	-0.899 (inactive)	-0.125 (inactive)
Cc1ccc(S[C@]2(C(=O)NC3CC3)CC(=O)N(Cc3ccccc3Cl)[C@@H]2c2ccc(CO)cc2I)cc1	-0.451	-4.44 (inactive)	-3.72 (inactive)	-2.13 (inactive)	0.348 (inactive)	-0.526 (inactive)	0.17 (inactive)	0.932 (inactive)	-1.61	-0.0118	0.98 (inactive)	0.824	0.287	-1.54 (inactive)	0.159 (inactive)	0.858 (inactive)
CC(C)CNC(=O)[C@@]1(c2ccc([N+](=O)[O-])cc2)CC(=O)N(C2CCCCC2)[C@@H]1c1ccc(CO)cc1I	0.201	-0.871 (inactive)	-0.0126 (inactive)	0.797 (inactive)	0.304 (inactive)	-0.294 (inactive)	0.175 (inactive)	-0.683 (inactive)	0.447	0.169	0.551 (inactive)	0.792	-0.923	-4.89 (inactive)	0.093 (inactive)	-0.208 (inactive)

Reference: PubChem BioAssay
